Source: the supplement of paper PMC11482750
± gives the standard deviation of the averaged measurements.

Columns and labels:
Experiment in all cases: control-subtracted net OSN firing rate; higher = stronger neuronal activation
Details in all cases: odorant dilution (vol/vol): 1/100
phenethyl acetate = compound: CC(=O)OCCc1ccccc1 [phenethyl acetate]
In short: (§1)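 Single sensillum recordings were taken from palp or antennal olfactory sensory neurons of 1–5-day-old fed females of Scaptomyza species or of D. melanogaster wild-type, mutant or at1 empty-neuron lines expressing Or42a homologs. Odorants (1:100 vol/vol in mineral oil or dimethyl sulfoxide) were pulsed for 1 s into 16 ml/min filtered air. Replicate means are given of spikes counted over 0.5 s from 0.2 s after onset, after background subtraction, doubling and solvent correction.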

fenchone = compound: CC12CCC(C1)C(C)(C)C2=O [fenchone]
In short: as §1

2-hexanol = compound: CCCCC(C)O [2-hexanol]
In short: as §1

4-ethylguaiacol = compound: CCc1ccc(O)c(OC)c1 [4-ethylguaiacol]
In short: as §1

methyl salicylate = compound: COC(=O)c1ccccc1O [methyl salicylate]
In short: as §1

guaiacol = compound: COc1ccccc1O [guaiacol]
In short: as §1

phenethyl alcohol = compound: OCCc1ccccc1 [phenethyl alcohol]
In short: as §1

Row | Target | control-subtracted net OSN firing rate (phenethyl acetate) | control-subtracted net OSN firing rate (fenchone) | control-subtracted net OSN firing rate (2-hexanol) | control-subtracted net OSN firing rate (4-ethylguaiacol) | control-subtracted net OSN firing rate (methyl salicylate) | control-subtracted net OSN firing rate (guaiacol) | control-subtracted net OSN firing rate (phenethyl alcohol)
1 | Canton-S (D. melanogaster) pb3a | 0 ± 9.4 spikes/s | -2.83 ± 8.3 spikes/s | 15.8 ± 18 spikes/s | 7.5 ± 8.4 spikes/s | 6.33 ± 7.3 spikes/s | 2.33 ± 8.2 spikes/s | 7.67 ± 9.3 spikes/s
2 | S. flava pb3a-like | 160 ± 17 spikes/s | -2.67 ± 5.6 spikes/s | 6 ± 10 spikes/s | -3.33 ± 9.6 spikes/s | 5.67 ± 12 spikes/s | -5.33 ± 6.2 spikes/s | -3.33 ± 6.8 spikes/s
3 | S. pallida pb2b-like | -0.333 ± 8.7 spikes/s | -3.33 ± 8.8 spikes/s | 27 ± 9.9 spikes/s | 24 ± 19 spikes/s | 72 ± 19 spikes/s | 75.7 ± 20 spikes/s | 15 ± 11 spikes/s
4 | S. flava pb3b-like | 2.67 ± 5 spikes/s | 0 ± 5.4 spikes/s | -1 ± 27 spikes/s | 14.7 ± 34 spikes/s | 7.67 ± 26 spikes/s | 8.33 ± 15 spikes/s | 2.67 ± 6.8 spikes/s
5 | S. montana pb2a-like | 1 ± 6.5 spikes/s | 177 ± 36 spikes/s | 5.67 ± 14 spikes/s | 1.67 ± 7.7 spikes/s | 6 ± 6.3 spikes/s | 6 ± 6.6 spikes/s | 7.67 ± 14 spikes/s
6 | Canton-S (D. melanogaster) pb2a | 0.286 ± 4.5 spikes/s | 166 ± 26 spikes/s | 3.43 ± 4.9 spikes/s | 4.86 ± 4.6 spikes/s | 3.43 ± 3.4 spikes/s | 6.86 ± 8.1 spikes/s | 6.29 ± 5.3 spikes/s
7 | S. hsui pb3b-like | -7 ± 2.1 spikes/s | -2.67 ± 6.5 spikes/s | -6.67 ± 6.8 spikes/s | -5.67 ± 2.9 spikes/s | 1.33 ± 5.8 spikes/s | -2.33 ± 4.5 spikes/s | -2.67 ± 5 spikes/s
8 | S. montana pb3a-like | 97 ± 35 spikes/s | -2.33 ± 6.9 spikes/s | 5.67 ± 13 spikes/s | -8.67 ± 17 spikes/s | 3.33 ± 9.9 spikes/s | -4.33 ± 12 spikes/s | -3.33 ± 15 spikes/s
9 | S. hsui pb2a-like | 1 ± 7.1 spikes/s | 140 ± 16 spikes/s | 6 ± 8 spikes/s | 3.33 ± 7.3 spikes/s | 6.33 ± 3.2 spikes/s | 8 ± 7.5 spikes/s | 3.67 ± 9.2 spikes/s
10 | S. flava pb2b-like | 4.33 ± 11 spikes/s | -3.67 ± 6.9 spikes/s | 11.7 ± 17 spikes/s | 15 ± 14 spikes/s | 111 ± 28 spikes/s | 121 ± 31 spikes/s | 10 ± 17 spikes/s
11 | S. hsui pb1b-like | 1 ± 7 spikes/s | -3.67 ± 6.1 spikes/s | -11.7 ± 9.8 spikes/s | 111 ± 24 spikes/s | -4.67 ± 8.6 spikes/s | 78 ± 26 spikes/s | -11 ± 8.7 spikes/s
12 | S. flava pb1a-like | 7.33 ± 6.5 spikes/s | 1.33 ± 6.5 spikes/s | 111 ± 28 spikes/s | -5 ± 7.8 spikes/s | 6.67 ± 15 spikes/s | 4 ± 10 spikes/s | 82.7 ± 46 spikes/s
13 | S. montana pb2b-like | -2.33 ± 4.8 spikes/s | -7.33 ± 4.5 spikes/s | 16.7 ± 14 spikes/s | 16 ± 12 spikes/s | 106 ± 35 spikes/s | 107 ± 49 spikes/s | 18.3 ± 17 spikes/s
14 | S. pallida pb1a-like | 26.7 ± 30 spikes/s | -3.67 ± 8.8 spikes/s | 88.3 ± 13 spikes/s | 0.667 ± 8.8 spikes/s | 15.3 ± 34 spikes/s | 42 ± 22 spikes/s | 23 ± 38 spikes/s
15 | Canton-S (D. melanogaster) pb1a | 7.11 ± 7.8 spikes/s | 0 ± 8.1 spikes/s | 68.7 ± 32 spikes/s | 1.78 ± 9.1 spikes/s | 6.22 ± 13 spikes/s | 5.33 ± 8.1 spikes/s | 4 ± 8.7 spikes/s
